Assay outcomes as filed in PubChem.
Cruzain inh noDet: qHTS Assay for Promiscuous and Specific Inhibitors of Cruzain (without detergent); purified cruzain, Z-FR-AMC fluorescence, no detergent; Potency, µM, inactives show max response, negative = inhibition, actives largely listed as inhibitors; Cruzipain (Trypanosoma cruzi), P25779; 200,000 tested, 2.3% active;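 further: plate controls were enzyme without inhibitor for no effect and buffer without enzyme for full effect; nearly all actives have a fitted effect of over 40% in size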
Target sequence (P25779 123-467 limits assumed): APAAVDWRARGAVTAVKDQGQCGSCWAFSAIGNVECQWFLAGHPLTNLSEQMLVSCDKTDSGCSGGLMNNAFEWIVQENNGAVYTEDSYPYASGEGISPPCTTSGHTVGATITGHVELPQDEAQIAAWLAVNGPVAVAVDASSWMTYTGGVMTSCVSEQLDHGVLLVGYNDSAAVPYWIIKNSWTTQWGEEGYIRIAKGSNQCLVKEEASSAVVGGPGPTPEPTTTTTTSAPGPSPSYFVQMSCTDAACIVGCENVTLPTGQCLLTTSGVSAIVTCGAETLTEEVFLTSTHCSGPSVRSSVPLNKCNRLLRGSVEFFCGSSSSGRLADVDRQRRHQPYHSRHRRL
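Purified cruzain at 1.5 nM, pre-incubated 15 min with compound at room temperature in 100 mM sodium acetate pH 5.5, 5 mM DTT, 0.00005% Triton X-100. Reaction started with 2 uM Z-FR-AMC; AMC fluorescence increase over 60 s gives rate.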
Cruzain Triton: qHTS Assay for Promiscuous and Specific Inhibitors of Cruzain (with detergent) | Cruzipain (Trypanosoma cruzi), P25779 | purified cruzain, Z-FR-AMC fluorescence, 0.01% Triton | Potency, µM, for the others: max response, negative = inhibition, hits mostly inhibitors | 200,000 tested, 0.43% active;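 further: plate controls were neutral wells for no effect and buffer without enzyme for full effect; nearly all actives have a fitted effect of over 40% in size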
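Detergent-containing run (0.01% Triton X-100) in acetate buffer pH 5.5 with 5 mM DTT: enzyme at 1.5 nM final, 15 min compound preincubation at room temperature, then 2 uM Z-FR-AMC substrate. Activity taken as 60 s fluorescence increase at 360/450 nm.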
* hit, by the source's call; ? = inconclusive. Sampled rows, rich in hits. Any-hit rate of the full collection: about 2.6%. The call rests on the fitted dose curve; in most records, active means well fitted curve in the direction sought with a large enough effect; inconclusive means small, poorly fitted or top-dose-only effect, or another doubt; inactive means no such curve, though single readings can be large; an effect the other way counts as inactive or inconclusive. Potency means the concentration at half of the fitted maximal effect.

SMILES	Cruzain inh noDet	Cruzain Triton
COCc1cc(C)nc(OCC(=O)N/N=C/c2cc(C)n(-c3c(C)cccc3C)c2C)c1C#N	10%	-3%
O=C(NC(=Nc1nc2ccccc2o1)NC(=O)c1ccccc1)c1ccccc1	13µM*	-2%
N#C/C(=C\c1cn(Cc2ccc(F)cc2)c2ccccc12)C(=O)NCc1ccco1	?	-12%
CC(=O)c1cccc(NC(=O)c2ccc3c(c2)c(C)c(C)n3Cc2ccc(Cl)cc2)c1	6.3µM*	3%
Nc1ccc(N=Nc2ccc(-c3ccc(O)cc3)cc2)c2ccc(S(=O)(=O)O)cc12	10%	-14%
CNC(=O)C1CCC(Cn2c(=O)c3sccc3n(CC(=O)Nc3ccc(C)cc3C)c2=O)CC1 (stereo not given)	-2%	-1%
CCc1ccccc1NCc1nnc2n1CCCCC2	12%	1%
CCCCn1cnc2c(SC)ncnc21	-5%	3%
O=C(NC(=S)Nc1ccc(N2CCCCC2)cc1)c1ccc2c(c1)OCCO2	25µM*	-4%
CCn1c(CCCNC(=O)c2ccc(F)cc2)nc2ccccc21	-7%	5%
Cc1noc(Cn2c(=O)c3ccccc3n(CC(=O)Nc3cccc(Cl)c3C)c2=O)n1	-2%	-5%
CCOC(=O)c1cc2c(=O)n3ccccc3nc2n(CCOC)c1=NC(=O)c1c(-c2ccccc2Cl)noc1C	0%	-1%
Cc1cc(C)c(-c2csc(-c3cc4ccccc4oc3=O)n2)cc1C	5%	0%
C=CCOC(=O)[C@H](O)[C@@H](O)C(=O)OCC=C	-7%	0%
CC(C)CN(Cc1c(O)ccc2c3c(c(=O)oc12)CCC3)CC(C)C	-99%	28µM*
COc1ccc(C(C[N+](=O)[O-])c2c(-c3ccccc3)cc3ccccn23)c(OC)c1 (stereo not given)	?	-6%
CCc1nn2c(=O)cc(COC(=O)c3ccccc3)nc2s1	0%	-3%
CCOC(=O)N1CCc2c(sc3c2c(=O)n(Cc2ccccc2)c(=O)n3CC(=O)Nc2cccc(CC)c2)C1	-17%	-1%
Cc1nc2cccnc2n1C1CCN(S(=O)(=O)c2ccc(C(C)C)cc2)CC1	9%	0%
COc1ccc(NC(=O)c2ccc3nc(-c4ccccc4)c(-c4ccccc4)nc3c2)c(OC)c1	-19%	2%
O=C1C2C3C=CC(C3=C(c3ccccc3)c3ccccc3)C2C(=O)N1Cc1ccccc1 (stereo not given)	20µM*	3%
CCOC(=O)c1cc2c(=O)n3ccccc3nc2n(Cc2ccco2)c1=NC(=O)c1cccc(C)c1	-1%	-12%
Cc1ccc(CCNS(=O)(=O)c2cc(-c3cc(C)no3)ccc2C)cc1	-11%	-5%
Cc1ccc(C)c(NC(=O)Cn2c(=O)n(Cc3ccco3)c(=O)c3oc4ccccc4c32)c1	-19%	-3%
COc1cc2c(cc1OC)-c1cc3cc(OC)c(OC)cc3c(=O)n1CC2	?	-4%
SMILES	Cruzain inh noDet	Cruzain Triton
O=C1NC(=S)S/C1=C\c1ccc(SCc2ccccc2)o1	-16%	-22%
Clc1ccc(Cl)c(Nc2ccnc(SCc3ccccc3)n2)c1	-12%	-6%
CCOC(=O)c1c(NC(=O)c2cc3n(n2)C(C(F)(F)F)CC(c2ccccc2)N3)sc(C)c1C (stereo not given)	16µM*	-2%
CC(C)(C)c1ccc(C(=O)NC(Cc2c[nH]c3ccccc23)C(=O)OCC(=O)c2ccc(Cl)cc2)cc1 (stereo not given)	25µM*	-4%
CC(C)(C)c1ccc(S(=O)(=O)N2CCN(Cc3noc(CCC(=O)N4CCCCC4)n3)CC2)cc1	?	-2%
Cc1sc(NC(=O)c2cc(-c3ccc(Cl)cc3)nc3ccccc23)c(C(N)=O)c1C	13µM*	-4%
COc1ccccc1C(=O)Nc1cccc(OCc2cc(=O)n3ccccc3n2)c1	13%	4%
CN(C(=O)Cc1ccc(Cl)c(Cl)c1)[C@H](CN1CCCC1)c1cccc(N=C=S)c1	6%	-8%
COc1ccc(Cl)cc1Nc1nc(-c2sc(NC(=O)CC(C)C)nc2C)cs1	20µM*	-2%
CCCCCCCN	1%	4%
CC(=O)Nc1nonc1-c1nnc(SCc2cccc(Br)c2)n1C	2%	-1%
O=C(c1ccco1)N1CCC2(CCCN(c3cccc(-c4ccccc4)c3)C2)CC1	3%	-4%
Cc1cccc(CSc2nc3c([nH]c4ccccc43)c(=O)n2C)c1	-15%	0%
COC(=O)CNC(=O)C1CCN(C(=O)OCc2ccccc2)CC1	-1%	-5%
Nc1nc(-c2ccc(Cl)cc2Cl)cn1N	-18%	14%
Cc1ccc([N+](=O)[O-])cc1NC(=O)c1ccc(-c2ccccc2)cc1	13µM*	3%
CNC(=S)N/N=C/c1ccccc1Cl	-9%	-5%
CCOc1ccc(CNC(=O)C2CCN(S(=O)(=O)c3ccc4c(ccn4C)c3)CC2)cc1	-7%	-4%
CCCn1c(=N)c(C(=O)NCc2cccnc2)cc2c(=O)n3ccccc3nc21	-11%	-9%
COC(=O)C(c1ccccc1Cl)N1CCc2sccc2C1 (stereo not given)	-3%	-1%
Cc1c(Cl)cccc1NC(=O)C(=O)NCCc1csc(-c2cccc(F)c2)n1	-5%	0%
CCOC(=O)C1CCC(CN(Cc2ccc(Cl)cc2)S(=O)(=O)c2ccc(F)c(C(=O)Nc3cccc(F)c3)c2)CC1 (stereo not given)	?	0%
CCOc1ccc(NS(=O)(=O)c2ccc3[nH]c4c(c3c2)CCCCC4)cc1	-15%	-14%
O=C(CSc1nc(O)cc(=O)[nH]1)Nc1ccc2c(c1)CCC2	16µM*	-11%
Cc1ccc(SCc2cc(=O)[nH]c(/N=C(\N)Nc3ccccc3Sc3ccccc3)n2)cc1	13µM*	3%
SMILES	Cruzain inh noDet	Cruzain Triton
COc1ccc(CCn2c(C)cc(C(=O)CSc3nc(N)cc(=O)[nH]3)c2C)cc1	25µM*	0%
CC(=O)c1ccc(NC(=O)CN2C(=O)/C(=C/C=C/c3ccccc3)SC2=S)cc1	10µM*	-8%
Cc1ccc(C)c(N2CCN(C(=O)c3cc(S(=O)(=O)N4CCCC4)c[nH]3)CC2)c1	?	-4%
CCCC1O[C@@H]2C[C@H]3[C@@H]4CCC5=CC(=O)C=C[C@]5(C)C4[C@@H](O)C[C@]3(C)[C@]2(C(=O)CO)O1 (stereo not given in full)	13%	-14%
CCOC(=O)c1c(-c2ccccc2)oc2ccc(NS(=O)(=O)c3cc(C)c(C)cc3C)cc12	7.9µM*	-3%
COc1cccc(C(c2sc3nc(-c4ccco4)nn3c2O)N2CCN(c3ccccc3F)CC2)c1 (stereo not given)	13%	-8%
O=C(O)CBr	-2%	-3%
CCCSc1nc2c([nH]c3ccccc32)c(=O)n1C	-4%	0%
N#Cc1c(N)nc(SCC(=O)NC2CCCCC2)c(C#N)c1-c1ccc(Cl)cc1	16µM*	-3%
O=c1[nH]c(=O)n([C@@H]2C[C@H](O)[C@H](CO)O2)cc1C(F)(F)F	-15%	1%
CN1CCc2c(cc(O)c(O)c2Cl)C(c2cccc(Cl)c2)C1 (stereo not given)	?	-2%
